Data taken from the supplement of paper PMC10849652.
Targets with a hit are over-represented here; the source holds about 7,900 in all. About 0.6% of all pairs of compound and target were hits.

Key:
Assay in all cases: log2 fold change, soluble protein after heating vs DMSO (PISA); higher = thermal stabilisation; K562 cells, 10 uM, 30 min; active = over 0.2 and 3.5 SD of the protein, either way, in both replicates (recomputed)
bafetinib = compound: Cc1ccc(NC(=O)c2ccc(CN3CC[C@H](N(C)C)C3)c(C(F)(F)F)c2)cc1Nc1nccc(-c2cncnc2)n1 [bafetinib]
In short: (§1)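 K562 cells at 2×10^6 cells/mL were given 10 μM compound for 30 min. Aliquots then went through 3 min of heating across 48°C-58°C, were pooled, and were extracted in PBS with 0.5% NP-40 at 4°C, and the supernatant after 21,000xg for 90 min was quantified by TMTpro 16plex LC-MS/MS with channel sums equalised. Thermal stability relative to control samples, from duplicates, is given as log2 fold change.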

[1] = compound: Cc1cccc(CC(=O)N2CCc3c2ccc(-c2cn(C)c4ncnc(N)c24)c3F)n1
In short: as §1

nilotinib = compound: Cc1cn(-c2cc(NC(=O)c3ccc(C)c(Nc4nccc(-c5cccnc5)n4)c3)cc(C(F)(F)F)c2)cn1 [nilotinib]
In short: as §1

[2] = compound: Cc1nc(Nc2n[nH]c3c2CN(C(=O)N[C@H](CN(C)C)c2ccccc2)C3(C)C)c2sccc2n1
In short: as §1

dasatinib = compound: Cc1nc(Nc2ncc(C(=O)Nc3c(C)cccc3Cl)s2)cc(N2CCN(CCO)CC2)n1 [dasatinib]
In short: as §1

[3] = compound: Cc1ncc(-c2ccnc(Nc3ccc(S(C)(=O)=O)cc3)n2)n1C(C)C
In short: as §1

[4] = compound: Cn1cc(-c2ccc3c(c2)CCN3C(=O)Cc2cccc(C(F)(F)F)c2)c2c(N)ncnc21
In short: as §1

[5] = compound: Cn1cc(-c2ccc3nnc(C(F)(F)c4ccc5ncccc5c4)n3n2)cn1
In short: as §1

tipifarnib = compound: Cn1cncc1[C@@](N)(c1ccc(Cl)cc1)c1ccc2c(c1)c(-c1cccc(Cl)c1)cc(=O)n2C [tipifarnib]
In short: as §1

mubritinib = compound: FC(F)(F)c1ccc(/C=C/c2nc(COc3ccc(CCCCn4ccnn4)cc3)co2)cc1 [mubritinib]
In short: as §1

Measured: log2 fold change

ADH5 (UniProt P11766)
inactive: bafetinib -0.009 | [1] 0.006 | nilotinib -0.013 | [2] 0.023 | dasatinib 0.036 | [3] 0.013 | [4] 0.021 | [5] -0.006 | tipifarnib -0.029 | mubritinib 0.028

ATG4B isoform 2 (UniProt Q9Y4P1)
inactive: bafetinib 0.004 | [1] 0.073 | nilotinib -0.061 | [2] -0.035 | dasatinib -0.242 | [3] -0.041 | [4] 0.022 | [5] 0.13 | tipifarnib -0.402 | mubritinib 0.073

ALDH6A1 (UniProt Q02252)
inactive: bafetinib -0.045 | [1] -0.103 | nilotinib -0.003 | [2] 0.018 | dasatinib -0.204 | [3] -0.015 | [4] -0.019 | [5] -0.019 | tipifarnib 0.01
active: mubritinib -0.528

ACADM isoform 2 (UniProt P11310)
UniProt P11310, sequence (P11310 whole entry, looked up): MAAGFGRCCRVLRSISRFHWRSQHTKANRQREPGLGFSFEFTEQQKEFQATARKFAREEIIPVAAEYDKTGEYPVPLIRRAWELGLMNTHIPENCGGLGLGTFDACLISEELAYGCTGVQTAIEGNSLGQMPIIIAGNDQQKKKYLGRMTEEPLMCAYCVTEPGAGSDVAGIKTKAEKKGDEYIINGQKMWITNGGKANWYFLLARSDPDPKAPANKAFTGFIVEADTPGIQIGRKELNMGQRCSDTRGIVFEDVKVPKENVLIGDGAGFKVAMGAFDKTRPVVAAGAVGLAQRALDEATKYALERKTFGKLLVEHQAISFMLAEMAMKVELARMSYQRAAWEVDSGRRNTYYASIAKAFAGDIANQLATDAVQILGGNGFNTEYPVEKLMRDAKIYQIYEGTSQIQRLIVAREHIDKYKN
inactive: bafetinib -0.073 | [1] 0.002 | nilotinib -0.013 | [2] 0.025 | dasatinib -0.054 | [3] -0.002 | [4] 0.039 | [5] 0.024 | tipifarnib 0.012 | mubritinib 0.016

ANP32E (UniProt Q9BTT0)
UniProt Q9BTT0, sequence (Q9BTT0 whole entry, looked up): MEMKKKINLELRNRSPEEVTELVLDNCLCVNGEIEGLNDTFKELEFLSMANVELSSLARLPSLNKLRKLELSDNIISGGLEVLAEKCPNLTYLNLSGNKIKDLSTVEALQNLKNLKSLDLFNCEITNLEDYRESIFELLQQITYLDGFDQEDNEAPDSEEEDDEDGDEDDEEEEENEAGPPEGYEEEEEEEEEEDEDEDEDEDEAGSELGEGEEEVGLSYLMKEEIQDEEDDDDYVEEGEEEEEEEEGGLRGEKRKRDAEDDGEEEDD
inactive: bafetinib 0.04 | [1] 0.146 | nilotinib -0.061 | [2] -0.123 | dasatinib 0.053 | [3] -0.104 | [4] 0.013 | [5] 0.027 | tipifarnib 0.001 | mubritinib -0.047

AP2M1 (UniProt Q96CW1)
inactive: bafetinib 0.042 | [1] -0.012 | nilotinib 0.012 | [2] 0.031 | dasatinib 0.048 | [3] -0.02 | [4] -0.013 | [5] -0.004 | tipifarnib 0.02 | mubritinib -0.035

BRD4 (UniProt O60885)
inactive: bafetinib 0.067 | [1] 0.054 | nilotinib -0.144 | [2] 0.017 | dasatinib -0.094 | [3] -0.233 | [4] 0.011 | [5] -0.046 | tipifarnib -0.09 | mubritinib 0.032

ACAP2 (UniProt Q15057)
inactive: bafetinib 0.093 | [1] 0.052 | nilotinib -0.006 | [2] -0.05 | dasatinib -0.04 | [3] 0.051 | [4] -0.073 | [5] -0.051 | tipifarnib -0.097 | mubritinib 0.016

ARFGAP1 (UniProt Q8N6T3)
inactive: bafetinib -0.041 | [1] -0.009 | nilotinib -0.015 | [2] -0.193 | dasatinib -0.097 | [3] -0.004 | [4] -0.003 | [5] 0.008 | tipifarnib -0.036 | mubritinib -0.022

ALG3 (UniProt Q92685)
UniProt Q92685, sequence (Q92685 whole entry, looked up): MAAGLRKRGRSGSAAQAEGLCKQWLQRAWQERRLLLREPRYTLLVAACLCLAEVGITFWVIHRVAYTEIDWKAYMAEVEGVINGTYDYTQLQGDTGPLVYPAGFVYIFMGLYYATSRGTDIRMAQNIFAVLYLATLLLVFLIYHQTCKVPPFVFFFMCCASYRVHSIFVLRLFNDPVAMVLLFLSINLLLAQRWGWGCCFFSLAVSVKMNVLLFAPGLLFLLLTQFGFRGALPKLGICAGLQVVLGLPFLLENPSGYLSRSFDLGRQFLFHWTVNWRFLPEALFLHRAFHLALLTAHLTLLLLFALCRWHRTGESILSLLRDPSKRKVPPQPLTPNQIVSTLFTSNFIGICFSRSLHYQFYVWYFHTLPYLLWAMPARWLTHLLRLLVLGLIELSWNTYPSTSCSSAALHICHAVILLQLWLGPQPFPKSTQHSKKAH
inactive: bafetinib -0.047 | [1] 0.075 | nilotinib 0.002 | [2] 0.021 | dasatinib 0.031 | [3] 0.017 | [4] -0.065 | [5] 0.013 | tipifarnib -0.062 | mubritinib 0.006

ANAPC2 (UniProt Q9UJX6)
inactive: bafetinib -0.048 | [1] 0.024 | nilotinib -0.004 | [2] -0.053 | dasatinib -0.04 | [3] 0.003 | [4] -0.005 | [5] -0.036 | tipifarnib -0.005 | mubritinib 0.049

AAMP (UniProt Q13685)
UniProt Q13685, sequence (Q13685 whole entry, looked up): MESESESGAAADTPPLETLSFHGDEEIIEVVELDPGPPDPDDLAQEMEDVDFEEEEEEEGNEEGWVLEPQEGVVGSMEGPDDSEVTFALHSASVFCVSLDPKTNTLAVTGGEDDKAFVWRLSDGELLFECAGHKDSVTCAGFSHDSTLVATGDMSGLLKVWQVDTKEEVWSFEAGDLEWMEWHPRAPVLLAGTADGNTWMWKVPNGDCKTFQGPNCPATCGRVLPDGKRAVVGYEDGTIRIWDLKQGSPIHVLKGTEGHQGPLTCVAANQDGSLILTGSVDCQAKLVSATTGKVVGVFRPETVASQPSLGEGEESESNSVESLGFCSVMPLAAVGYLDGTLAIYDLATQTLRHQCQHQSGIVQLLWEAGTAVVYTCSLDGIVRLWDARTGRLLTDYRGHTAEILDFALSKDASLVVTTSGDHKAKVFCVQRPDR
inactive: bafetinib 0.011 | [1] 0.014 | nilotinib 0.009 | [2] 0.005 | dasatinib 0.04 | [3] 0.012 | [4] -0.038 | [5] -0.028 | tipifarnib -0.026 | mubritinib 0.02

ACADVL isoform 3 (UniProt P49748)
UniProt P49748, sequence (P49748 whole entry, looked up): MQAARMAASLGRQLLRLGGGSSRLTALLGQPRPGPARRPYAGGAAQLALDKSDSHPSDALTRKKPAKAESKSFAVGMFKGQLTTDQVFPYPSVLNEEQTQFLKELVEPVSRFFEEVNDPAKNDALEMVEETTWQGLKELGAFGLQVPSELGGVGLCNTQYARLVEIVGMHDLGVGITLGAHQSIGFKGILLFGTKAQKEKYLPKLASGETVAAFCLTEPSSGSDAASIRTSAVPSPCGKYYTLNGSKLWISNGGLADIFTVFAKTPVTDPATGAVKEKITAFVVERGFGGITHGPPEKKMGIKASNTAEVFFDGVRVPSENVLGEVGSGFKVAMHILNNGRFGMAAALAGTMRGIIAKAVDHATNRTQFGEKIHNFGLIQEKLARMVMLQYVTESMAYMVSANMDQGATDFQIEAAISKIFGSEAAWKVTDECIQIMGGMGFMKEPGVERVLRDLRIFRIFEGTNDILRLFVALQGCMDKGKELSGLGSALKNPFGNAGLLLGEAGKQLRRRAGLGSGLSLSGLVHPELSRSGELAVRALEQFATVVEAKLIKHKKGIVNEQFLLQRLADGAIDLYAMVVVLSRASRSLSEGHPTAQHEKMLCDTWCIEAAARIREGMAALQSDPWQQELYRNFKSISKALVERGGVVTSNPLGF
inactive: bafetinib -0.093 | [1] 0 | nilotinib 0.032 | [2] 0.02 | dasatinib -0.016 | [3] -0.007 | [4] 0.022 | [5] 0.026 | tipifarnib -0.01 | mubritinib 0.071

ACP1 isoform 2 (UniProt P24666)
UniProt P24666, sequence (P24666 whole entry, looked up): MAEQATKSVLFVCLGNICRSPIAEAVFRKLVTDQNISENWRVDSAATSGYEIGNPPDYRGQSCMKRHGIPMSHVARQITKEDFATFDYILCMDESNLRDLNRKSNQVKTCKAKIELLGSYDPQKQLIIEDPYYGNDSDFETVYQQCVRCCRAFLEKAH
inactive: bafetinib 0.037 | [1] 0.036 | nilotinib 0.039 | [2] -0.063 | dasatinib -0.126 | [3] -0.049 | [4] -0.044 | [5] 0.022 | tipifarnib -0.146 | mubritinib 0.042

AHSA1 (UniProt O95433)
inactive: bafetinib -0.059 | [1] 0.013 | nilotinib -0.052 | [2] -0.035 | dasatinib -0.096 | [3] -0.018 | [4] 0.065 | [5] 0.009 | tipifarnib -0.056 | mubritinib 0.038

BTBD6 (UniProt Q96KE9)
UniProt Q96KE9, sequence (Q96KE9 whole entry, looked up): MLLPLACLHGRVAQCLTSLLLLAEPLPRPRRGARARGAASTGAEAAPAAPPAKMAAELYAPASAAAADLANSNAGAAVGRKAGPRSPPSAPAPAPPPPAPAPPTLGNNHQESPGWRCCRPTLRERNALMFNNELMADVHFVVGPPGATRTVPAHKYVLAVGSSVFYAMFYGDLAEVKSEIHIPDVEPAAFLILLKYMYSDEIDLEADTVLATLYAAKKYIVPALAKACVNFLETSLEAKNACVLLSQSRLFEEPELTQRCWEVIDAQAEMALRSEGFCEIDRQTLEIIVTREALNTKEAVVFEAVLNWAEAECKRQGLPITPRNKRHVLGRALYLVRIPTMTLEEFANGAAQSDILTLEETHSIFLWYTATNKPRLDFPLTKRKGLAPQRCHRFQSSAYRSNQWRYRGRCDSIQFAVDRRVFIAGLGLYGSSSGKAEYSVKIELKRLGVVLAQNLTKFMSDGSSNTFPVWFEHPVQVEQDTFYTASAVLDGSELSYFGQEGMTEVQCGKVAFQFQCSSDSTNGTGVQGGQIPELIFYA
inactive: bafetinib -0.007 | [1] 0.011 | nilotinib 0.277 | [2] -0.044 | dasatinib 0.008 | [3] -0.098 | [4] 0.239 | [5] -0.003 | tipifarnib -0.121 | mubritinib 0.153

BCL9L (UniProt Q86UU0)
inactive: bafetinib 0.043 | [1] 0 | nilotinib -0.046 | [2] -0.064 | dasatinib 0.018 | [3] 0.053 | [4] -0.013 | [5] -0.031 | tipifarnib 0.014 | mubritinib 0.026

ATIC (UniProt P31939)
active: mubritinib 0.206
inactive: bafetinib 0.067 | [1] 0.058 | nilotinib 0.158 | [2] -0.033 | dasatinib 0.022 | [3] -0.006 | [4] 0.104 | [5] 0.048 | tipifarnib -0.047

ATP6V0A1 (UniProt Q93050)
inactive: bafetinib -0.078

BRD8 (UniProt Q9H0E9)
UniProt Q9H0E9, sequence (Q9H0E9 whole entry, looked up): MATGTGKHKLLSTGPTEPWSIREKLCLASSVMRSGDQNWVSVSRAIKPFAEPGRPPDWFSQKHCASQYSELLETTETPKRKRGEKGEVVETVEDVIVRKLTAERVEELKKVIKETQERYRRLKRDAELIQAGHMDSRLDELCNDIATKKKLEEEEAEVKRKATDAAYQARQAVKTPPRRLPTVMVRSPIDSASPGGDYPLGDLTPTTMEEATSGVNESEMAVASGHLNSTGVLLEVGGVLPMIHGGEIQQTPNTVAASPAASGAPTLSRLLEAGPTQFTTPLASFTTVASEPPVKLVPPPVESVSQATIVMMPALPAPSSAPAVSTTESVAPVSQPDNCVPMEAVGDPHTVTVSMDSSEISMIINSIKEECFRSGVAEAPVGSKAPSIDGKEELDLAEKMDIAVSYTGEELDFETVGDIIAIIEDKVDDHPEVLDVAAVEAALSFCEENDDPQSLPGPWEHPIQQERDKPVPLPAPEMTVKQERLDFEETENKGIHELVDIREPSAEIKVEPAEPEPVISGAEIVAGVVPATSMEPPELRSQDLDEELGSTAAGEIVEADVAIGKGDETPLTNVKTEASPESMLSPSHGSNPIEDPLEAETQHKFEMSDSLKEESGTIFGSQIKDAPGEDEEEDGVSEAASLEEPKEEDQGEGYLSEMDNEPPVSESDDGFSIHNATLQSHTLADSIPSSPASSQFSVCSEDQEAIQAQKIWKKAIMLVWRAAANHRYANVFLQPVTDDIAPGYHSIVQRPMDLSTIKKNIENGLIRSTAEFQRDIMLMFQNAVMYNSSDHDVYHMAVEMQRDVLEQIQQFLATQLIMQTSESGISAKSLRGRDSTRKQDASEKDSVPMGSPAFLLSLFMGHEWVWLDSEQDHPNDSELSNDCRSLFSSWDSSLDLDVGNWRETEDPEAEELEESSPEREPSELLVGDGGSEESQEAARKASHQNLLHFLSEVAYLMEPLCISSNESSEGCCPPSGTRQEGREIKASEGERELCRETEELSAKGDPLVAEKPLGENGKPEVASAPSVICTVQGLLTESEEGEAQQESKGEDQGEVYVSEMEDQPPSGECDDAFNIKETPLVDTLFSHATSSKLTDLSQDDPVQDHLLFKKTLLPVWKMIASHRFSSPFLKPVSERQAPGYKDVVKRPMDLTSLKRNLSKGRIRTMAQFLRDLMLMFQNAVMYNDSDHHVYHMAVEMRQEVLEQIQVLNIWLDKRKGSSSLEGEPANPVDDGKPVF
inactive: bafetinib -0.032 | [1] -0.072 | nilotinib -0.01 | [2] -0.055 | dasatinib 0.057 | [3] -0.019 | [4] 0.018 | [5] -0.028 | tipifarnib 0.054 | mubritinib 0.011

ATP13A2 (UniProt Q9NQ11)
inactive: bafetinib -0.002 | [1] 0.001 | nilotinib 0.01 | [2] 0.014 | dasatinib -0.007 | [3] 0.018 | [4] 0.045 | [5] 0.069 | tipifarnib 0.06 | mubritinib 0.108

ACSL5 isoform 3 (UniProt Q9ULC5)
inactive: [1] -0.01 | nilotinib -0.055 | [2] -0.06 | dasatinib 0.062 | [3] 0.012 | [4] 0.066 | [5] 0.007 | tipifarnib 0.043 | mubritinib -0.018
active: bafetinib -0.271

BRIP1 (UniProt Q9BX63)
inactive: bafetinib -0.135 | [1] -0.011 | nilotinib -0.069 | [2] 0.036 | dasatinib -0.09 | [3] -0.071 | [4] 0.02 | [5] -0.197 | tipifarnib -0.101

AP2S1 (UniProt P53680)
inactive: bafetinib 0.023 | [1] -0.01 | nilotinib -0.019 | [2] -0.009 | dasatinib -0.011 | [3] -0.082 | [4] -0.057 | [5] 0.004 | tipifarnib -0.04 | mubritinib -0.001

BRD3 (UniProt Q15059)
inactive: bafetinib -0.152 | [1] -0.002 | nilotinib -0.088 | [2] -0.031 | dasatinib -0.319 | [3] -0.138 | [4] -0.05 | [5] 0.086 | tipifarnib -0.126 | mubritinib 0.047

ARL3 (UniProt P36405)
UniProt P36405, sequence (P36405 whole entry, looked up): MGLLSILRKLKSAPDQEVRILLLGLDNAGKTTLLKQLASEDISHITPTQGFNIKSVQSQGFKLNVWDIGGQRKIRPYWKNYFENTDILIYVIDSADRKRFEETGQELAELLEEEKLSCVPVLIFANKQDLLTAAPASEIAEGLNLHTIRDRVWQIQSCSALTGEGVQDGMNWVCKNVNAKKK
inactive: bafetinib -0.024 | [1] -0.029 | nilotinib 0.011 | [2] 0.006 | dasatinib 0.001 | [3] -0.003 | [4] 0.022 | [5] -0.018 | tipifarnib -0.034 | mubritinib 0.029

AKT2 (UniProt P31751)
inactive: bafetinib 0.021 | [1] 0.049 | nilotinib -0.037 | [2] -0.144 | dasatinib -0.145 | [3] -0.108 | [4] 0.019 | [5] -0.034 | tipifarnib -0.185 | mubritinib 0.037

ADK (UniProt P55263)
active: dasatinib 0.387
inactive: bafetinib 0.201 | [1] 0 | nilotinib 0.122 | [2] 0.208 | [3] 0.07 | [4] 0.006 | [5] 0.241 | tipifarnib 0.291 | mubritinib 0.037

ARL6IP4 (UniProt Q66PJ3)
inactive: bafetinib -0.042 | [1] 0.002 | nilotinib -0.012 | dasatinib 0.016 | [3] 0.013 | [4] 0.112 | [5] -0.038 | tipifarnib 0.019 | mubritinib 0.023
active: [2] -0.459

ACSM3 (UniProt Q53FZ2)
UniProt Q53FZ2, sequence (Q53FZ2 whole entry, looked up): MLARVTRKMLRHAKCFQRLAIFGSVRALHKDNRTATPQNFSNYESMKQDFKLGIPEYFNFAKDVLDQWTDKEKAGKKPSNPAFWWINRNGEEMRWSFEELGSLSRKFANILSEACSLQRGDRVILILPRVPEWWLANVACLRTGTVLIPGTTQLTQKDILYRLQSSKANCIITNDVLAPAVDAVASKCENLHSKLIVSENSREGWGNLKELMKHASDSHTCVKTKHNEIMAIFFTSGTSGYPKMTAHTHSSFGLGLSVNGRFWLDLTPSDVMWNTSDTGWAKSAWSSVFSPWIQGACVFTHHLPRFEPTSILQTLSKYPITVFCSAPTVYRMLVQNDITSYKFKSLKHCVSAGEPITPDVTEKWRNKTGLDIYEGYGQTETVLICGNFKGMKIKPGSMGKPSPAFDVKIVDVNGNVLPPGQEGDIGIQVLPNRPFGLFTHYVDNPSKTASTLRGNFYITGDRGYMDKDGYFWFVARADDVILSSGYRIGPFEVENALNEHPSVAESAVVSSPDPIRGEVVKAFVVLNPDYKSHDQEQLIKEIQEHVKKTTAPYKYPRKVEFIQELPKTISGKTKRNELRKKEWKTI
inactive: bafetinib 0.009 | [1] -0.061 | nilotinib -0.015 | [2] 0.002 | dasatinib -0.185 | [3] 0.028 | [4] 0.012 | [5] 0.128 | tipifarnib 0.002
active: mubritinib -0.343
